Measured values reported in PubChem BioAssay (EPA / NIEHS).
“And” between values parts separate entries of the source, which are not always exact repeats. Identical values can stand only once. Inconclusive results are not listed. The source made the active and inactive calls. How the source made its calls, unless noted: active means hit-call score of the fitted dose curve at least 0.9, where 1 is the maximum; inactive means score below 0.9.

Legend:
[1] = CCTE_Shafer_MEA_dev_AB: CCTE's Alamar Blue Assay for Cytotoxicity in the Neural Network Formation Assay, Shafer Lab (AID 2284083; active means hit-call score of the fitted dose curve at least 0.9, where 1 is the maximum;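 further: resazurin reduction fluorescence as viability of cultured neurons; twelve days of exposure from plating with re-dosing on DIV 5 and 9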)
How it was run: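 Rat cortical primary cultures, 1.5 x 10^5 cells/well on MEA; continuous compound exposure over 12 days of network development, re-dosed with full medium change DIV 5 and 9. Alamar Blue fluorescence; loss of signal = cytotoxicity vs DMSO baseline.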

[2] = CCTE_Shafer_MEA_acute_LDH: CCTE's Lactate Dehydrogenase Assay for Cytotoxicity in the Neural Acute Assay, Shafer Lab (AID 2284086; active means hit-call score of the fitted dose curve at least 0.9, where 1 is the maximum;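 further: active means LDH release rises above DMSO vehicle level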)
How it was run: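 Primary rat cortical neurons on 48-well MEA plates, treated on day 13 or 15 post-plating. After the 40-min recording with compound, medium LDH release was read by absorbance at 490 nm. Gain of signal was fitted against DMSO negative control.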

[3] = CCTE_Shafer_MEA_dev_mutual_information_norm: CCTE's Neural Network Formation Assay for Mutual Information Normalization, Shafer Lab (AID 2284091);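 on AC50: mutual information between electrodes summarised as area under curve across four recording days; potency is for a decrease in mutual information relative to DMSO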
How it was run: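 Rat cortical cultures, 48-well MEA, continuous exposure DIV 0–12 with full media/compound change DIV 5 and 9. Readout: inter-electrode mutual information, AxIS adaptive spike detection; AUC across DIV 5/7/9/12 recordings; DMSO baseline, negative fitting direction.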

[4] = CCTE_Shafer_MEA_dev_correlation_coefficient_mean: CCTE's Neural Network Formation Assay for Mean Correlation Coefficient, Shafer Lab (AID 2284093);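 on AC50: well mean pairwise spike train correlation integrated as AUC over recording days 5 to 12; potency fitted for loss of correlation relative to DMSO vehicle wells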
How it was run: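 Rat cortical cultures, 1.5 x 10^5 cells/well, dosed from day 0 for 12 days. Spontaneous spikes recorded DIV 5/7/9/12; electrode-pair correlation coefficients averaged, AUC taken. Fit in loss direction vs DMSO.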

[5] = IUF_NPC1b_proliferation_BrdU_72hr: Leibniz Research Institute for Environmental Medicine (IUF) 72-hour Neural Progenitor Cell Bromodeoxyuridine (BrdU) Proliferation Assay (NPC1b) (AID 2284207)
How it was run: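 hNPC spheres (primary, GW 16-19 fetal cortex), single sphere/well, EGF+FGF medium; 72 h compound, no renewal; BrdU pulse last 16 h; luminescent ELISA; activity vs DMSO baseline; growth-factor withdrawal as positive control.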

[6] = IUF_NPC1a_proliferation_area_72hr: Leibniz Research Institute for Environmental Medicine (IUF) 72-hour Neural Progenitor Cell Proliferation Area Assay (NPC1a) (AID 2284208)
How it was run: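 Read-out: increase in sphere area over 72 h by automated phase-contrast imaging, fitted in positive direction versus DMSO baseline. One hNPC sphere (0.25-0.35 mm) per well in EGF/FGF medium; growth-factor withdrawal served as positive control.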

[7] = IUF_NPC1_viability_72hr: Viability Assessment at 72 hours in the Leibniz Research Institute for Environmental Medicine (IUF) Neural Progenitor Cell Proliferation Assay (NPC1) (AID 2284209)
How it was run: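 Human fetal-cortex neural progenitor spheres (0.25–0.35 mm, one per well) grown in EGF/FGF proliferation medium at 37C, pH 7.2-7.6, exposed 72 h without renewal; viability read as alamar blue resazurin-to-resorufin fluorescence relative to DMSO.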

[8] = CCTE_Mundy_HCI_Cortical_Synap_Neur_Matur_NeuriteSpotCountPerNeuriteLength: CCTE's Synaptogenesis and Neurite Maturation Assay in rat cortical cells for Neurite Spot Count per Neurite Length, Mundy Lab (AID 2284210)
How it was run: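 Rat primary cortical cultures, glia arrested with AraC at DIV 5, were dosed with media change at DIV 7 and fixed at DIV 12. Synaptophysin puncta per MAP2-labelled neurite length were quantified by high-content imaging versus DMSO.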

[9] = CCTE_Mundy_HCI_Cortical_Synap_Neur_Matur_BPCount: CCTE's Synaptogenesis and Neurite Maturation Assay in rat cortical cells for Branch Point Count, Mundy Lab (AID 2284211)
How it was run: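 Branch point number is quantified by automated imaging of fluorescently labelled neurites and synapses in rat primary cortical neurons exposed from DIV 7 to DIV 12. Activity is analysed relative to DMSO negative control.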

[10] = CCTE_Mundy_HCI_Cortical_NOG_NeuriteCount: CCTE's Neurite Outgrowth Assay in rat cortical cells for Neurite Count, Mundy Lab (AID 2284212);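 further: cells fixed about two days after chemical exposure began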
How it was run: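 Neurite number per cell from high-content imaging of betaIII-tubulin immunostaining, with Hoechst nuclear counterstain.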

[11] = CCTE_Mundy_HCI_Cortical_NOG_NeuriteLength: CCTE's Neurite Outgrowth Assay in rat cortical cells for Neurite Length, Mundy Lab (AID 2284213);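 on AC50: neurites imaged about 48 to 50 h after chemical exposure began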
How it was run: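 Neurite length was read by high-content imaging of βIII-tubulin-labelled neurites in rat primary cortical cultures. Activity was fitted relative to DMSO.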

[12] = CCTE_Mundy_HCI_Cortical_Synap_Neur_Matur_NeuriteLength: CCTE's Synaptogenesis and Neurite Maturation Assay in rat cortical cells for Neurite Length, Mundy Lab (AID 2284214)
How it was run: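 Rat primary cortical cells were plated, treated with AraC at DIV 5 to arrest glial growth, then chemical-dosed with media change at DIV 7 through DIV 12. Fixed cells stained for MAP2, synaptophysin and Hoechst; neurite length quantified by high-content imaging.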

[13] = CCTE_Mundy_HCI_Cortical_Synap_Neur_Matur_NeuriteSpotCountPerNeuron: CCTE's Synaptogenesis and Neurite Maturation Assay in rat cortical cells for Neurite Spot Count per Neuron Count, Mundy Lab (AID 2284215)
How it was run: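 Rat primary cortical cells received AraC at DIV 5, then chemicals with a media change at DIV 7, and were fixed at DIV 12. Synaptophysin puncta on MAP2-stained neurites per neuron were counted by high-content imaging, fitted relative to DMSO.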

[14] = CCTE_Mundy_HCI_Cortical_Synap_Neur_Matur_SynapseCount: CCTE's Synaptogenesis and Neurite Maturation Assay in rat cortical cells for Synapse Count, Mundy Lab (AID 2284218)
How it was run: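 Rat primary cortical cells in 96-well plates received AraC at DIV 5 and were dosed with chemicals at DIV 7 with media change, through DIV 12 (288.33 h). Synapses per neuron counted by high-content imaging of MAP2/synaptophysin/Hoechst staining, versus DMSO baseline.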

[15] = TAMU_PeakParms_SingleDonor1434_Chronotropy: Texas A&M University (TAMU) 1.5-hr Human Induced Pluripotent Stem Cell (iPSC)-derived Cardiomyocytes Calcium (Ca+2) Flux Assay for Cardiotoxicity: Chronotropy (changes in peak frequency) (AID 2284217); conditions: actives raise or lower the signal
How it was run: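 iPSC-CMs, donor 1434; 4 conc (0.2–100 uM), 0.5% v/v DMSO, 90 min, 37C/5% CO2; Ca2+ flux fluorescence → peak.freq.avg; peak.freq.avg = 0 dropped; bidirectional fit vs DMSO; EC05 POD.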

[16] = UKN5_HCS_SBAD2_neurite_outgrowth: University of Konstanz (UKN) Leist Lab Neurite Outgrowth Assay in human iPSC-derived immature Dorsal Root Ganglia Neurons (UKN5) (AID 2284070); conditions: actives raise or lower the signal
How it was run: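 Human iPSC-derived immature DRG neurons (SBAD2) on Matrigel with CHIR99021 (1.5 uM), SU5402 (5 uM), DAPT (5 uM); compounds added 1 h post-seeding for 24 h. Calcein-AM neurite area imaged; bidirectional fit vs DMSO.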

[17] = UKN2_HCS_IMR90_neural_migration: University of Konstanz (UKN) Leist Lab Neural Crest Cell Migration Assay in human induced IMR90 Pluripotent Stem Cells (UKN2) (AID 2284204); conditions: actives raise or lower the signal
How it was run: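 iPSC-derived IMR90 neural crest cells on PLO/laminin/fibronectin were seeded around silicone stoppers; after stopper removal, migration in N2-S medium with EGF and FGF ran 24 h before 24 h chemical exposure. Calcein-AM/Hoechst high-content imaging; bidirectional fit versus DMSO.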

[18] = UKN4_HCS_LUHMES_neurite_outgrowth: University of Konstanz (UKN) Leist Lab Neurite Outgrowth Assay in human LUHMES cells (UKN4) (AID 2284206); conditions: actives raise or lower the signal
How it was run: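 LUHMES neuronal precursors differentiated 2 days, replated without cAMP/GDNF, then exposed to chemicals for 24 h. Neurite area imaged by high-content microscopy after calcein-AM staining; Hoechst H-33342 marks viability. Bidirectional fit versus DMSO.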

[19] = CCTE_Mundy_HCI_hN2_NOG_NeuriteCount: CCTE's Neurite Outgrowth Assay in human hN2 cells for Neurite Count, Mundy Lab (AID 2284219; active means hit-call score of the fitted dose curve at least 0.9, where 1 is the maximum)
How it was run: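 In this morphology assay, hNP1-derived neurons received test chemical 2 h post-plating and were fixed two days later in warm paraformaldehyde/sucrose containing Hoechst 33342. Neurites, labelled by rabbit anti-βIII-tubulin (1:800) and Alexa Fluor-488 (1:500), were counted automatically.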

[20] = CCTE_Mundy_HCI_hN2_NOG_NeuriteLength: CCTE's Neurite Outgrowth Assay in human hN2 cells for Neurite Length, Mundy Lab (AID 2284220; active means hit-call score of the fitted dose curve at least 0.9, where 1 is the maximum)
How it was run: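 Using βIII-tubulin immunofluorescence and Hoechst nuclear counterstain, this component quantifies neurite length in hNP1-derived neurons.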

Measured: AC50

COCCc1ccc(OCC(O)CNC(C)C)cc1 (configuration not stated)
not listed: [15] | [16] | [17] | [18] | [19] | [20]
inactive: all other assays above

CC(C)NCC(O)COc1ccc(CC(N)=O)cc1 (configuration not stated)
inactive: [15]

FC(F)(F)COCC(F)(F)F
inactive: [3] | [4]

O=C(Nc1ccc2c(O)c(N=Nc3ccc(N=Nc4ccc(S(=O)(=O)O)cc4)cc3)c(S(=O)(=O)O)cc2c1)c1ccccc1
inactive: [2]

CS(=O)(=O)OCCCCOS(C)(=O)=O
inactive: [1] | [3] | [4]

CC1(C)CCC[C@]2(C)[C@H]3CCO[C@]3(C)CC[C@@H]12
inactive: [2]

Oc1c(Cl)cc(Cl)c(Cl)c1Cc1c(O)c(Cl)cc(Cl)c1Cl
inactive: [2] | [7] | [8] | [15]
active: [16] 78 µM | [1] 8.76 µM and 3.54 µM | [3] 578 nM and 302 nM | [4] 765 nM and 832 nM | [17] 0.885 µM | [18] 7.47 µM | [5] 13.4 µM | [6] 17.6 µM | [9] 8.53 µM | [10] 31 µM | [11] 23.1 µM | [12] 13.4 µM | [13] 9.95 µM | [14] 13.1 µM | [19] 1.42 µM | [20] 1.38 µM

CCCCCCC(CO)CCCC (configuration not stated)
inactive: [2]

CN(C)CCOC(C)(c1ccccc1)c1ccccn1 (configuration not stated)
not listed: [2] | [15] | [16] | [17] | [18] | [19] | [20]
inactive: all other assays above

COCCOCCOCCO
not listed: [2] | [15] | [16] | [18] | [19] | [20]
inactive: all other assays above

CN(C)C(=S)SC(=S)N(C)C
inactive: [2]

C=CC(C)(O)CCC=C(C)C (configuration not stated)
inactive: [2]
